Only some compounds are listed: those with a hit (about 5.1% of all), similar ones and a draw of the others.
S1P4 agonist: activates the human S1P4 receptor | 220,000 compounds, 0.35% hits | activation, % at 4.98 µM | O95977 | S1P4-expressing cell line, agonist reporter assay | AID 1509; in the data active means activation above about 11%;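 further: 0% = DMSO vehicle and 100% = reference agonist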
Target sequence (O95977 whole entry, looked up): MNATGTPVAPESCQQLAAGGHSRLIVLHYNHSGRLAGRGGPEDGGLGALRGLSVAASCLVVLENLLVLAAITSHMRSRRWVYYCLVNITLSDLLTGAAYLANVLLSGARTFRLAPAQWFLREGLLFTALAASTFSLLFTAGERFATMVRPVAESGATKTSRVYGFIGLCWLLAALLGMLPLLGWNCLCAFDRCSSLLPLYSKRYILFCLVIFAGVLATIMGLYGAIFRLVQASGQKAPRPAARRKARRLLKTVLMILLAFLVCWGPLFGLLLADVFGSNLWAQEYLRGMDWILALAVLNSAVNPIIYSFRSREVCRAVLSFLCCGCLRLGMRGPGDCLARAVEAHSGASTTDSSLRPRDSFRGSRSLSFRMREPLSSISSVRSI
S1P4 antag: human S1P4 receptor antagonism; 220,000 compounds, 0.26% hits; inhibition, % at 4.98 µM; S1P4-expressing cells, antagonist mode, reporter read-out; O95977; AID 1510; in the data active means inhibition above about 29%;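 further: 0% = wells stimulated with agonist and 100% = vehicle wells without agonist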
ROMK primary: modulates human ROMK potassium channel activity | Tet-inducible ROMK, thallium flux fluorescence; actives lie on both sides | B-score at 10 µM | 130,000 compounds, 2% hits | AID 1918;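 active means signal ratio slope over the read window, or its plate-corrected B-score, at least 3 SD from the plate mean, either direction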;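 further: B-score of the F/F0 ratio slope over 7 to 12 s after thallium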
Target sequence (P48048 whole entry, looked up): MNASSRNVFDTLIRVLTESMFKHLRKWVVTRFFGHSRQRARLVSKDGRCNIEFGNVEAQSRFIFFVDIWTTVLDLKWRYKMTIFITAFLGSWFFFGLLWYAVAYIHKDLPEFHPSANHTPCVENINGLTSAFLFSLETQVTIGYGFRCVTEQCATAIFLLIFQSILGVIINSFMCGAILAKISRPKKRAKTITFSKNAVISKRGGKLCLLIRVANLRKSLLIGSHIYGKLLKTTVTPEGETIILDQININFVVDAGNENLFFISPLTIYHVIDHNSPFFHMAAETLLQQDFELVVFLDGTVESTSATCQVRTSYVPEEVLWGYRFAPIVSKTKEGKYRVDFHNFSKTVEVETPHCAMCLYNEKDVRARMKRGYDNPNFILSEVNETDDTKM
Cl transport mod: modulates chloride dependent transport by human KCC2. Q9H2X9. KCC2 cells, thallium flux FluoZin-2 fluorescence. AID 1456. B-score of Tl+ flux slope (higher = more flux/activation; lower = inhibition) at 10 µM. 190,000 compounds, 2.2% hits;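 active means thallium flux slope and its plate-corrected score both differing from the plate sample mean at a set confidence after two filtering rounds, in either direction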;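 further: slope of fluorescence scaled to starting intensity during 10 to 20 s after thallium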
S1P3 antagonist: S1P3 (human) receptor antagonism; Q99500; CHO S1P3 NFAT-BLA reporter, FRET fluorescence, antagonist mode; inhibition, % at 4.98 µM; 170,000 compounds, 0.27% hits; AID 485;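 active means inhibition above the plate cutoff, the mean inhibition of test wells on that plate plus 3 SD, cut at about 28% in these data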;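 further: cells challenged with S1P at its EC80 of 0.8 µM; blue over green emission ratio from cleaved BLA substrate after 4 h stimulation; 0% = S1P-stimulated wells and 100% = unstimulated DMSO-only wells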
RAM inhibit: inhibitors of the yeast RAM network; S. cerevisiae dse1pr::URA3 reporter, 5-FOA growth OD615, 2 d; analog-sensitive cbk1-as2 kinase mutant strain; inhibition, % at 50 µM; 190,000 compounds, 1.8% hits;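 active means inhibition above a set limit, 3 SD over mean compound inhibition, cut at about 8.4% in these data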;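 further: 0% = DMSO-only wells with no growth and 100% = 10 µM 1-NA-PP1 full growth; inhibition rescues growth on 5-FOA so higher OD means more RAM inhibition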
KCC2 secondary: KCC2 (human) modulation, secondary assay | HEK293-KCC2, thallium flux, FluoZin2 fluorescence; hits give high values | 3,700 compounds, 15% hits | AID 1713 | shares compounds with Cl transport mod | normalised thallium flux (F/F0 slope) at 10 µM;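 active means thallium flux slope above the same plate's solvent-only control mean plus 3 SD; inconclusive means the two replicate wells disagree; inactive means no significant difference from solvent-only control wells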
KCC2 bumet counter: thallium flux persisting under bumetanide in KCC2 cells, counter-screen secondary assay; shares compounds with Cl transport mod; HEK293-KCC2 + bumetanide/ouabain, thallium flux FluoZin2; hits give high values; normalized thallium flux at 10 µM; 3,700 compounds, 49% hits;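 active means thallium entry rate above the same plate's blocked-transporter control wells by more than 3 SD; inconclusive means the two repeat wells disagree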;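 further: raw slope of fluorescence over initial fluorescence between 10 and 20 s after thallium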
KCC2 secondary2: KCC2 (human) modulation, second secondary assay; shares compounds with Cl transport mod; HEK293-KCC2, thallium flux FluoZin2 fluorescence; actives lie on both sides; F/F0 rise rate, 10–20 s post-thallium; normalized thallium flux at 10 µM; 3,700 compounds, 23% hits;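 active means thallium flux slope more than 3 SD above or below the plate's solvent-only control mean, mostly below; inconclusive means the two repeat wells disagreed; inactive means no significant shift from solvent-only controls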;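 further: raw slope with 0.1% DMSO as baseline and bumetanide as block control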
HEK293 Tl flux: acts in parental HEK cells, KCC2 counter-screen | shares compounds with Cl transport mod | HEK293 parental cells, thallium flux FluoZin2, ouabain; baseline-ratio fluorescence slope, 10–20 s after thallium | thallium flux rate (normalised fluorescence) at 10 µM | 3,700 compounds, 46% hits;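 active means thallium flux rate significantly above the same plate's solvent-only control wells, beyond their mean plus 3 SD; inconclusive means the two replicate wells gave conflicting results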
KCC2 retest ouab: confirmation of human KCC2 modulators with ouabain; shares compounds with Cl transport mod; HEK293-KCC2, thallium flux FluoZin2 fluorescence; bidirectional: low = inhibitor, high = activator; raw Tl+ flux slope (below DMSO = inhibition, above = activation) at 10 µM; 3,700 compounds, 48% hits; AID 1717;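 active means thallium flux slope beyond 3 SD from same-plate DMSO control mean in most replicates, usually higher, sometimes lower; inconclusive means repeat tests gave conflicting results; inactive means no significant difference from controls in most replicates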;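 further: slope of initial-normalized fluorescence between seconds 10 and 20 after thallium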
HEK293 Tl flux2: counter-screen for KCC2 modulators: effect in parental HEK293 cells | shares compounds with Cl transport mod | thallium flux FluoZin-2 fluorescence slope | thallium flux slope at 10 µM | 3,700 compounds, 33% hits | AID 1718;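 active means thallium flux slope above the same plate's solvent-control mean plus 3 SD in both duplicate wells; inconclusive means duplicate wells that disagreed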;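 further: run without ouabain in cells lacking the KCC2 cotransporter; slope of fluorescence scaled to its starting value between 10 and 20 s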
An asterisk follows results filed as active; ? = inconclusive; nt = no result given.

SMILES	S1P4 agonist	S1P4 antag	ROMK primary	Cl transport mod	S1P3 antagonist	RAM inhibit	KCC2 secondary	KCC2 bumet counter	KCC2 secondary2	HEK293 Tl flux	KCC2 retest ouab	HEK293 Tl flux2
COc1ccc(-c2cc(C(F)(F)F)nc(SCc3cccc(C(=O)O)c3)n2)cc1	-1	2	0.52	nt	nt	4	nt	nt	nt	nt	nt	nt
Cc1[nH]n(-c2ccc(Cl)cc2)c(=O)c1C(=O)c1ccccc1	1	-17	-0.3	8.1*	5	0	0.0065	0.02*	0.032	0.016*	0.027*	0.019*
Cc1ccc(C(=O)NCCc2ccc(S(N)(=O)=O)cc2)cc1[N+](=O)[O-]	1	-15	nt	-0.088	2	2	nt	nt	nt	nt	nt	nt
COc1ccc(OCCn2c(=N)n(CCO)c3ccccc32)cc1	-4	8	-1.2	0.72	16	2	nt	nt	nt	nt	nt	nt
CCn1c(=S)[nH]c2cc(Cl)ccc21	0	-12	0.39	10*	6	nt	?	0.024*	?	0.022*	0.031*	0.019*
CC1CCC(C(C)C)C(OCC(O)CNC(C)C)C1 (stereo unspecified)	0	10	-2.1	0.88	-13	nt	nt	nt	nt	nt	nt	nt
CCOc1cc(OCC)cc(C(=O)NC(=S)Nc2cccc(C(F)(F)F)c2)c1	0	-5	nt	3.3*	nt	11*	0.0058	0.014*	0.034	0.013*	?	0.014*
CCCCn1c(N2CCC(Cc3ccccc3)CC2)nc2c1c(=O)[nH]c(=O)n2C	0	-6	nt	-4.9*	-12	1	0.0073	0.0052	0.035	?	?	0.011
CCOC(=O)N1CCc2c(sc3nc4n(c(=O)c23)N=C(c2ccc(OC)cc2)CS4)C1	-2	-2	nt	-0.055	-5	nt	nt	nt	nt	nt	nt	nt
C=CCNC(=S)N/N=C/c1ccc(C(F)(F)F)cc1	2	-8	-2	3.5*	-8	4	0.012	0.016*	0.036	?	?	?
Cc1ccc(O)c(C(=O)CC(=O)c2ccccc2Cl)c1	2	0	nt	nt	-2	1	?	0.064*	0.03	0.038*	0.055*	0.012*
COc1ccc(Cl)cc1C(=O)CSc1nc(N)cc(N)n1	1	0	0.58	-8.7*	3	0	0.0075	0.0057	0.029	0.0064	0.027	0.01
c1coc(-c2nn3c(-c4ccco4)nnc3s2)c1	2	-2	-0.32	0.055	9	0	nt	nt	nt	nt	nt	nt
Cc1cc(C(=O)NCc2ccc(F)cc2)n(-c2ccccc2)n1	1	-3	nt	0.78	-19	nt	nt	nt	nt	nt	nt	nt
O=c1c2cc(Br)ccc2[nH]c(=S)n1Cc1ccccn1	-1	0	0.2	35*	-4	6	?	0.071*	0.044*	0.046*	0.057*	0.021*
COc1ccccc1N(CC(O)Cn1ccnc1C)S(=O)(=O)c1ccc(C)cc1 (stereo unspecified)	-2	4	-0.53	-0.0044	-2	2	nt	nt	nt	nt	nt	nt
O=C(CCNC(=O)Cn1ccc2ccccc2c1=O)NCCN1CCN(c2cccc(Cl)c2)CC1	2	-7	nt	4.6*	19	0	0.0059	0.0042	0.03	0.0077	0.019	0.01
C=CCn1c(SCC(=O)Nc2ccc3c(c2)CCC3)nc2ccccc2c1=O	0	-10	-0.46	-0.45	-11	6	nt	nt	nt	nt	nt	nt
COc1cc(/C=N/NC(=O)CNC(=O)c2ccco2)ccc1O	-1	-2	-0.085	-0.0098	-26	1	nt	nt	nt	nt	nt	nt
O=C(NCc1ccccn1)C(=O)Nc1nc(C23CC4CC(CC(C4)C2)C3)cs1	-1	-10	0.18	16*	1	-1	0.012	0.014*	0.034	0.026*	0.026*	0.015*
Cc1noc(C)c1C(=O)OCC(=O)Nc1c(F)cccc1F	1	-5	0.44	0.33	-20	2	nt	nt	nt	nt	nt	nt
CN1C/C(=C\c2ccc(N3CCOCC3)cc2)C(=O)/C(=C/c2ccc(N3CCOCC3)cc2)C1	0	-10	nt	-9.2*	-16	1	0.0028*	-0.0007*	0.017*	0.0056*	0.0075*	?
CC(=O)c1sc(-c2ccc(F)cc2)cc1NS(=O)(=O)c1ccccc1	1	-10	nt	9*	6	nt	0.0089	0.016*	0.033	0.015*	?	?
CCOc1ccc(N2CCc3c(C)nc(SC)nc32)cc1	-1	-2	0.27	-0.17	-11	0	nt	nt	nt	nt	nt	nt
O=C(Nc1ccc2ccccc2c1)C(=O)C1C(=O)Nc2ccccc21 (stereo unspecified)	-1	11	nt	25*	8	nt	?	0.022*	?	0.018*	0.021	0.017*
SMILES	S1P4 agonist	S1P4 antag	ROMK primary	Cl transport mod	S1P3 antagonist	RAM inhibit	KCC2 secondary	KCC2 bumet counter	KCC2 secondary2	HEK293 Tl flux	KCC2 retest ouab	HEK293 Tl flux2
Cc1ccc(-n2c(=S)[nH]c3c(oc4ccccc43)c2=O)cc1C	0	-8	nt	5.7*	-11	5	0.017*	0.04*	0.03	0.018*	0.029*	0.012*
O=C(CSc1nc2ncc(Cl)cc2[nH]1)N(Cc1ccccc1)C1CCS(=O)(=O)C1 (stereo unspecified)	1	-4	0.38	-0.34	-12	1	nt	nt	nt	nt	nt	nt
O=C(/C=C/c1ccccc1[N+](=O)[O-])NC1CCCC1	-1	5	-0.89	0.14	0	4	nt	nt	nt	nt	nt	nt
Cc1cc(C)c(C)c(C(=O)CSc2nnc(C)c(=O)[nH]2)c1C	1	-14	-0.24	0.037	nt	1	nt	nt	nt	nt	nt	nt
Cc1nc(SCC(O)CCl)c([N+](=O)[O-])[nH]1 (stereo unspecified)	1	-8	1	0.0096	nt	1	nt	nt	nt	nt	nt	nt
COc1ccc(C(=O)NC2CC(C)(C)Cc3occc32)cc1 (stereo unspecified)	2	-3	nt	-1.4	1	3	nt	nt	nt	nt	nt	nt
Cc1cccc(C)c1NC(=O)CSc1nnc(Cn2nnc(-c3ccccc3)n2)n1-c1ccccc1	-1	8	nt	-5.3*	-10	2	0.0078	0.0057	0.032	0.0072	0.022	0.01
CSCCC(NC(=O)c1cc([N+](=O)[O-])ccc1Cl)C(=O)O (stereo unspecified)	2	-6	nt	0.92	-12	2	nt	nt	nt	nt	nt	nt
